Experimental data published in PubChem BioAssay (NCATS).
Records with an inconclusive call do not appear. Activity calls are given as the source filed them. Calls follow the shape of the dose curve; as a rule, active = well fitted curve in the direction sought with a large enough effect; inconclusive = small, poorly fitted or top-dose-only effect, or another doubt; inactive = no such curve, though single readings can be large; an effect the other way counts as inactive or inconclusive.

biological target: Protein phosphatase 1D (Homo sapiens) (UniProt O15297); assay: RapidFire Mass Spectrometry qHTS Assay for Modulators of WT P53-Induced Phosphatase 1 (WIP1) (AID 1347424); conditions: WIP1 dephosphorylation of phosphopeptide, RapidFire MS; series mostly up to 63 µM; activity change, negative = inhibition: at the top concentration;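 also: amount of dephosphorylated VEPPL-S-QETFS peptide product formed by WIP1; plate controls were DMSO wells for no effect and GSK830371 inhibitor control at 10 µM for full effect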
In short: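 10 nM WIP1 preincubated with compounds 1 hr at room temperature in pH 7.5 Tris buffer with 30 mM MgCl2, 1 mM TCEP; 2 uM VEPPL-pS-QETFS phosphopeptide for 5 min, formic acid quench; dephosphorylated product quantified by RapidFire MS against labelled standard.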

Chain of Protein phosphatase 1D (Homo sapiens) (O15297 whole entry, looked up): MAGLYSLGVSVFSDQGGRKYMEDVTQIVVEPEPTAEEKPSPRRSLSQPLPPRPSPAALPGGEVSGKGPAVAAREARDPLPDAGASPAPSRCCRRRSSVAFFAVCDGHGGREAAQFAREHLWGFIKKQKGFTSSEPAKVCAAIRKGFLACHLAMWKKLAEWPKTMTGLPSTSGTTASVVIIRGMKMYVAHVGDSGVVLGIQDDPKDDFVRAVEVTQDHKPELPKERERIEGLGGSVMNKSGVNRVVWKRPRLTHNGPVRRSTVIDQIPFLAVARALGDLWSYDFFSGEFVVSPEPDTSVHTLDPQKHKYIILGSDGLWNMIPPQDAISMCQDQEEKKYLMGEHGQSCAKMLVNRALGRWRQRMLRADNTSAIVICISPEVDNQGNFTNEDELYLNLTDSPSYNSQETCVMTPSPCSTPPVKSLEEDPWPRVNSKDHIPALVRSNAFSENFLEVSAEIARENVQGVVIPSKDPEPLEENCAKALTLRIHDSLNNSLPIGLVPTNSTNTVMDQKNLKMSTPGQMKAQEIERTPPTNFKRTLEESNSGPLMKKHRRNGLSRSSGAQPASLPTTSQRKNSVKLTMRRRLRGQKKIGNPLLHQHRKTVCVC

**Q.** Which “activity change, negative = inhibition” value does the source give for `CNCCCC12CCC(c3ccccc31)c1ccccc12` here?
**A.** The value was 15.3% (inactive).

**Q.** `CN1CCC(=C2c3ccccc3CC(=O)c3sccc32)CC1` was tested. Which “activity change, negative = inhibition” value did it give?
**A.** The value was -7.39% (inactive).

**Q.** With `O=C1c2c(O)ccc(O)c2C(=O)c2c(NCCNCCO)ccc(NCCNCCO)c21` as the molecule, how does the “activity change, negative = inhibition” value read?
**A.** The value was 12.2% (inactive).

**Q.** With `CCOC(=O)Nc1ccc(NCc2ccc(F)cc2)nc1N` as the molecule, how does the “activity change, negative = inhibition” value read?
**A.** Its value is -3.56% (inactive).

**Q.** How did the “activity change, negative = inhibition” value turn out when `COc1ccc(C2CNC(=O)C2)cc1OC1CCCC1` (centres undefined) was run?
**A.** The value was -2.33% (inactive).

**Q.** For `CC(C(=O)O)c1cccc(C(=O)c2ccccc2)c1` (centres undefined), which “activity change, negative = inhibition” value is on record?
**A.** Its value is -3.69% (inactive).

**Q.** For `CC[C@@]1(O)C(=O)OCc2c1cc1n(c2=O)Cc2cc3c(CN(C)C)c(O)ccc3nc2-1`, which “activity change, negative = inhibition” value is on record?
**A.** The value was -5.47% (inactive).

**Q.** For `Nc1ccn([C@H]2CC[C@@H](CO)O2)c(=O)n1`, which “activity change, negative = inhibition” value is on record?
**A.** The value was 37.6% (inactive).

**Q.** Which “activity change, negative = inhibition” value does the source give for `CN(Cc1cnc2nc(N)nc(N)c2n1)c1ccc(C(=O)N[C@@H](CCC(=O)O)C(=O)O)cc1` here?
**A.** Its value is -0.397% (inactive).

**Q.** With `CC(C)NCC(O)COc1ccc(CCOCC2CC2)cc1` (centres undefined) as the molecule, how does the “activity change, negative = inhibition” value read?
**A.** Its value is 0.336% (inactive).

**Q.** With `CCOC(=O)C(C)(C)Oc1ccc(Cl)cc1` as the molecule, how does the “activity change, negative = inhibition” value read?
**A.** The value was -9.64% (inactive).

**Q.** How did the “activity change, negative = inhibition” value turn out when `CN1CCN2c3ccccc3Cc3ccccc3C2C1` (centres undefined) was run?
**A.** Its value is -10.3% (inactive).

**Q.** Which “activity change, negative = inhibition” value does the source give for `NC(=O)OCC(COC(N)=O)c1ccccc1` here?
**A.** Its value is 19.4% (inactive).

**Q.** Which “activity change, negative = inhibition” value does the source give for `CN1CCN(C2=Nc3cc(Cl)ccc3Nc3ccccc32)CC1` here?
**A.** The value was 33.9% (inactive).

**Q.** Which “activity change, negative = inhibition” value does the source give for `Cn1cnc2c1c(=O)[nH]c(=O)n2C` here?
**A.** The value was -2.71% (inactive).

**Q.** For `Nc1c2c(nc3ccccc13)CCCC2`, which “activity change, negative = inhibition” value is on record?
**A.** The value was 8.31% (inactive).

**Q.** How did the “activity change, negative = inhibition” value turn out when `CN1C(C(=O)Nc2ccccn2)=C(O)c2ccccc2S1(=O)=O` was run?
**A.** Its value is -13.7% (inactive).

**Q.** How did the “activity change, negative = inhibition” value turn out when `CCc1cccc2c3c([nH]c12)C(CC)(CC(=O)O)OCC3` (centres undefined) was run?
**A.** The value was -0.518% (inactive).

biological target: Protein phosphatase 1D (Homo sapiens) (UniProt O15297); assay: Rhodamine-PBP qHTS Assay for Modulators of WT P53-Induced Phosphatase 1 (WIP1) (AID 1347425); conditions: recombinant WIP1, Rhodamine-PBP phosphate fluorescence, real-time; series mostly up to 57.5 µM; activity change, negative = inhibition: at the top concentration; also: % of control where 0% means no effect
In short: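 Read-out: Rhodamine-PBP fluorescence (ex 525/em 598 nm) for released Pi, read each minute for 11 min after adding 10 uM VEPPL-pS-QETFS; signal taken as f1 minus pre-substrate f0. Enzyme 5 nM WIP1 with 1 hr room-temperature compound preincubation.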

**Q.** Which “activity change, negative = inhibition” value does the source give for `CNCCCC12CCC(c3ccccc31)c1ccccc12` here?
**A.** The value was 25.8% (inactive).

**Q.** How did the “activity change, negative = inhibition” value turn out when `COc1ccccc1OCCNCC(O)COc1cccc2[nH]c3ccccc3c12` (centres undefined) was run?
**A.** The value was -8.57% (inactive).

**Q.** With `CN1CCC(=C2c3ccccc3CC(=O)c3sccc32)CC1` as the molecule, how does the “activity change, negative = inhibition” value read?
**A.** Its value is 19.8% (inactive).

**Q.** For `NS(=O)(=O)c1cc2c(cc1Cl)NCNS2(=O)=O`, which “activity change, negative = inhibition” value is on record?
**A.** The value was -6.35% (inactive).

**Q.** `CC(C)NCC(O)c1ccc(O)c(O)c1` (centres undefined) was tested. Which “activity change, negative = inhibition” value did it give?
**A.** Its value is 4.49% (inactive).

**Q.** `O=C1c2c(O)ccc(O)c2C(=O)c2c(NCCNCCO)ccc(NCCNCCO)c21` was tested. Which “activity change, negative = inhibition” value did it give?
**A.** Its value is -17.9% (inactive).

**Q.** Which “activity change, negative = inhibition” value does the source give for `COc1ccc(C2CNC(=O)C2)cc1OC1CCCC1` (centres undefined) here?
**A.** The value was 4.2% (inactive).

**Q.** With `CC(C(=O)O)c1cccc(C(=O)c2ccccc2)c1` (centres undefined) as the molecule, how does the “activity change, negative = inhibition” value read?
**A.** Its value is -5.56% (inactive).

**Q.** How did the “activity change, negative = inhibition” value turn out when `CC[C@@]1(O)C(=O)OCc2c1cc1n(c2=O)Cc2cc3c(CN(C)C)c(O)ccc3nc2-1` was run?
**A.** The value was 2.7% (inactive).

**Q.** `Nc1ccn([C@H]2CC[C@@H](CO)O2)c(=O)n1` was tested. Which “activity change, negative = inhibition” value did it give?
**A.** Its value is 0.618% (inactive).

**Q.** Which “activity change, negative = inhibition” value does the source give for `CCOC(=O)c1ncn2c1CN(C)C(=O)c1cc(F)ccc1-2` here?
**A.** Its value is -7.34% (inactive).

**Q.** `Cc1cn([C@H]2C=C[C@@H](CO)O2)c(=O)[nH]c1=O` was tested. Which “activity change, negative = inhibition” value did it give?
**A.** Its value is 12.3% (inactive).

**Q.** How did the “activity change, negative = inhibition” value turn out when `COc1nc(C)nc(Cl)c1NC1=NCCN1` was run?
**A.** The value was 11.2% (inactive).

**Q.** With `CN(Cc1cnc2nc(N)nc(N)c2n1)c1ccc(C(=O)N[C@@H](CCC(=O)O)C(=O)O)cc1` as the molecule, how does the “activity change, negative = inhibition” value read?
**A.** The value was 6.64% (inactive).

**Q.** How did the “activity change, negative = inhibition” value turn out when `CC(C)NCC(O)COc1ccc(CCOCC2CC2)cc1` (centres undefined) was run?
**A.** The value was 1.47% (inactive).

**Q.** For `CN(C)CCOC(c1ccccc1)c1ccccc1`, which “activity change, negative = inhibition” value is on record?
**A.** The value was 5.49% (inactive).

**Q.** How did the “activity change, negative = inhibition” value turn out when `CCOC(=O)C(C)(C)Oc1ccc(Cl)cc1` was run?
**A.** Its value is -5.56% (inactive).

**Q.** For `CN1CCC(=C2c3ccccc3C=Cc3ccccc32)CC1`, which “activity change, negative = inhibition” value is on record?
**A.** Its value is 22.8% (inactive).

**Q.** Which “activity change, negative = inhibition” value does the source give for `CCC1(C)CC(=O)NC1=O` (centres undefined) here?
**A.** The value was 4.27% (inactive).

**Q.** For `CN1CCN2c3ccccc3Cc3ccccc3C2C1` (centres undefined), which “activity change, negative = inhibition” value is on record?
**A.** The value was 10.4% (inactive).

**Q.** For `NC(=O)OCC(COC(N)=O)c1ccccc1`, which “activity change, negative = inhibition” value is on record?
**A.** The value was 14.8% (inactive).

**Q.** For `O=c1[nH]cc(F)c(=O)[nH]1`, which “activity change, negative = inhibition” value is on record?
**A.** Its value is 1% (inactive).

**Q.** For `CC(CCc1ccc(O)cc1)NCCc1ccc(O)c(O)c1` (centres undefined), which “activity change, negative = inhibition” value is on record?
**A.** The value was 11.7% (inactive).

**Q.** How did the “activity change, negative = inhibition” value turn out when `CN(C)CCC=C1c2ccccc2C=Cc2ccccc21` was run?
**A.** The value was 22.8% (inactive).

**Q.** Which “activity change, negative = inhibition” value does the source give for `CN1CCN(C2=Nc3cc(Cl)ccc3Nc3ccccc32)CC1` here?
**A.** The value was -6.28% (inactive).

**Q.** For `Cn1cnc2c1c(=O)[nH]c(=O)n2C`, which “activity change, negative = inhibition” value is on record?
**A.** Its value is 5.1% (inactive).

**Q.** `Nc1c2c(nc3ccccc13)CCCC2` was tested. Which “activity change, negative = inhibition” value did it give?
**A.** The value was 5.72% (inactive).

**Q.** Which “activity change, negative = inhibition” value does the source give for `Nc1nc2c(ncn2COC(CO)CO)c(=O)[nH]1` here?
**A.** Its value is 11.1% (inactive).

**Q.** Which “activity change, negative = inhibition” value does the source give for `CN1C(C(=O)Nc2ccccn2)=C(O)c2ccccc2S1(=O)=O` here?
**A.** Its value is 5.99% (inactive).

**Q.** Which “activity change, negative = inhibition” value does the source give for `O=C(c1ccc(OCCN2CCCCC2)cc1)c1c(-c2ccc(O)cc2)sc2cc(O)ccc12` here?
**A.** The value was 7.57% (inactive).

**Q.** Which “activity change, negative = inhibition” value does the source give for `CCc1cccc2c3c([nH]c12)C(CC)(CC(=O)O)OCC3` (centres undefined) here?
**A.** The value was -5.92% (inactive).
